In PubChem BioAssay (Tox21):
Results filed as inconclusive are left out. Active and inactive are the calls of the source. Unless noted, calls come from the whole dose curve; as a rule, active = well fitted curve in the direction sought with a large enough effect in the repeat runs; inconclusive = weak or mixed curves; inactive = no such curve, though single readings can be large; an effect the other way counts as inactive or inconclusive.

Assays:
[1] = qHTS assay to identify small molecule antagonists of the peroxisome proliferator-activated receptor delta (PPARd) signaling pathway - cell viability counter screen (AID 743213); note: nearly all actives have a fitted effect of over 50% in size
How it was run: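 Viability counter-screen, qHTS format: PPARd-bla HEK293H, L165041 300 nM final, 17 h compound exposure at 37 C, CellTiter-Glo luminescence after 30 min RT.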

[2] = molecular target: Bile acid receptor (Homo sapiens) (UniProt Q96RI1); assay: qHTS assay to identify small molecule antagonists of the farnesoid-X-receptor (FXR) signaling pathway (AID 743217; active = well fitted inhibition curve with a large enough effect in the signal ratio in the repeat runs, not every such curve was filed as active; the % refers to the signal ratio)
How it was run: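 GeneBLAzer FXR-UAS-bla HEK 293T, CDCA-stimulated (50 uM final). Compound treatment 16 h, 37 °C. Detection: beta-lactamase cleavage of B/G FRET substrate, fluorescence.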

[3] = qHTS assay to identify small molecule agonists of the farnesoid-X-receptor (FXR) signaling pathway - cell viability counter screen (AID 743218); note: nearly all actives have a fitted effect of over 45% in size
How it was run: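 Parallel cytotoxicity test: compound-treated (16 h, 37 C) HEK 293T FXR-bla reporter cells were lysed with CellTiter-Glo and luminescence recorded.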

[4] = molecular target: Bile acid receptor (Homo sapiens) (UniProt Q96RI1); assay: qHTS assay to identify small molecule agonists of the farnesoid-X-receptor (FXR) signaling pathway (AID 743220; active = well fitted activation curve with a large enough effect in the signal ratio in the repeat runs, not every such curve was filed as active; the % refers to the signal ratio)
How it was run: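 Beta-lactamase reporter under UAS control in GeneBLAzer FXR HEK 293T cells (5000/well) measured with LiveBLAzer FRET substrate after 2 h at room temperature. Compound exposure lasted 16 h at 37C.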

[5] = qHTS assay to identify small molecule antagonists of the farnesoid-X-receptor (FXR) signaling pathway - cell viability counter screen (AID 743221; active = well fitted cell-killing curve with a large enough effect in the repeat runs, not every such curve was filed as active; note: nearly all actives have a fitted effect of over 50% in size)
How it was run: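 Luminescence from CellTiter-Glo measures cytotoxicity in GeneBLAzer FXR-UAS-bla HEK 293T cells. Cells were exposed to compounds with 50 uM chenodeoxycholic acid (final) for 16 h at 37 C, in wells also used for the reporter readout.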

[6] = molecular target: Vitamin D3 receptor (Homo sapiens) (UniProt P11473); assay: qHTS assay to identify small molecule agonists of the vitamin D receptor (VDR) signaling pathway (AID 743222; calls by dose curve)
How it was run: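 In VDR-bla cells, compound-induced beta-lactamase expression is quantified by FRET substrate fluorescence. Treatment lasts 16 h at 37C; substrate develops 2 h at room temperature.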

[7] = molecular target: Vitamin D3 receptor (Homo sapiens) (UniProt P11473); assay: qHTS assay to identify small molecule antagonists of the vitamin D receptor (VDR) signaling pathway (AID 743223; active = well fitted inhibition curve with a large enough effect in the signal ratio in the repeat runs, not every such curve was filed as active; the % refers to the signal ratio)
How it was run: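 Antagonist mode uses 1alpha,25-dihydroxyvitamin D3 at 3 nM final as stimulus. VDR-bla cells receive compounds in DMSO, incubate 16 h at 37C, then a beta-lactamase FRET substrate for 2 h at room temperature before fluorescence measurement.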

[8] = qHTS assay to identify small molecule agonists of the vitamin D receptor (VDR) signaling pathway - cell viability counter screen (AID 743224); note: series mostly up to about 63 µM; nearly all actives have a fitted effect of over 50% in size
How it was run: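 Plated VDR-bla cells (4 h, 37C) received compound, incubated 16 h, then LiveBLAzer substrate 2 h RT; CellTiter-Glo added afterwards, luminescence read at 30 min.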

[9] = molecular target: Peroxisome proliferator-activated receptor delta (Homo sapiens) (UniProt Q03181); assay: qHTS assay to identify small molecule antagonists of the peroxisome proliferator-activated receptor delta (PPARd) signaling pathway (AID 743215; active = well fitted inhibition curve with a large enough effect in the signal ratio in the repeat runs, not every such curve was filed as active; the % refers to the signal ratio;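 note: cells stimulated with agonist L165041 at 300 nM final during compound exposure; series mostly up to about 62 µM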)
How it was run: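 HEK293H UAS-bla, PPARd; agonist L165041 300 nM final with cpd in DMSO; 37 C 17 h; FRET substrate, RT 2 h; fluorescence intensity.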

Measured: outcome

Sequence of Vitamin D3 receptor (Homo sapiens) (P11473 whole entry, looked up): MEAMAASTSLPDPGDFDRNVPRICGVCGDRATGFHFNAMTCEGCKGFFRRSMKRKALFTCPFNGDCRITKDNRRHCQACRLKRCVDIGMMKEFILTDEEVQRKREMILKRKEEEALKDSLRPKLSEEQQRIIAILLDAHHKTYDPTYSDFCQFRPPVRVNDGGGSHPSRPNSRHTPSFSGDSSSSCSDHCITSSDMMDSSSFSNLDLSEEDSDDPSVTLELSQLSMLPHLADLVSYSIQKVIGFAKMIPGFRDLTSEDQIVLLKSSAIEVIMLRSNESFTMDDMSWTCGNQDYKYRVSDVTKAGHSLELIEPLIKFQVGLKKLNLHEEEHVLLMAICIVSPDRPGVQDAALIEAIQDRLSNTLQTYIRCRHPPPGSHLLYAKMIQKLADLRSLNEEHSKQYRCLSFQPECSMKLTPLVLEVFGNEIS
Sequence of Bile acid receptor (Homo sapiens) (Q96RI1 whole entry, looked up): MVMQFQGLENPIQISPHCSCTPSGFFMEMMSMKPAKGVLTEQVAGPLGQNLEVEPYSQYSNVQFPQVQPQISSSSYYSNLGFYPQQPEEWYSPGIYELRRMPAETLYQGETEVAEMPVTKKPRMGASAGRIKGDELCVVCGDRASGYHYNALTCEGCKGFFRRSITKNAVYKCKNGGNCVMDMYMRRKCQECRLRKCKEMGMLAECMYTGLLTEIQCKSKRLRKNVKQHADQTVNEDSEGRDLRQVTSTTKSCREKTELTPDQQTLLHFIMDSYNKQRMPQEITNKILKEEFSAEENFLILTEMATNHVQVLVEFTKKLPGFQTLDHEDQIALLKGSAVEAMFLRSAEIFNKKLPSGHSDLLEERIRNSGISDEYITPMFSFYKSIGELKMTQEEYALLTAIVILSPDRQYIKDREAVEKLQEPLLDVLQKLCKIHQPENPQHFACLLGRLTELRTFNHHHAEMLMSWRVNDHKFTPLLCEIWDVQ
Sequence of Peroxisome proliferator-activated receptor delta (Homo sapiens) (Q03181 whole entry, looked up): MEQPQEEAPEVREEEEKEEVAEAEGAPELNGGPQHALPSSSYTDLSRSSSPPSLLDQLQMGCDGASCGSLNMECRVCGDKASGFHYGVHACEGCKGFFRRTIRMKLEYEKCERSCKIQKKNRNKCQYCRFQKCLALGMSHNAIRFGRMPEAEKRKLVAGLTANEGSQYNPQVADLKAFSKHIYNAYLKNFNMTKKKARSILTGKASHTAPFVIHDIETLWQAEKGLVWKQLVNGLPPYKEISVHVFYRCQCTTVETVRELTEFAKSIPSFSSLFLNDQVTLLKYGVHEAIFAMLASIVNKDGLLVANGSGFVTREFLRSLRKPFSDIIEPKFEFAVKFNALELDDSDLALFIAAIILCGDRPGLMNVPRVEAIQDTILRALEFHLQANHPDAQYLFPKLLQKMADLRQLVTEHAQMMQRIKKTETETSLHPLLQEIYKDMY

CC(C)(C)OC=O
not listed: [9]
inactive: all other assays above

COC(=O)N/N=C/c1c[n+]([O-])c2ccccc2[n+]1[O-]
inactive: [1] | [9] | [4] | [5] | [8]

COCc1nnc(-c2ccc[n+]([O-])c2)n1-c1c(Cl)c(Cl)cc2[nH]c(=O)c(=O)[nH]c12
not listed: [2] | [9]
inactive: all other assays above

CC(C)(C)C(=O)CC(=O)C(C)(C)C
not listed: [9]
inactive: all other assays above

O=c1[nH]c(=O)c2cn[nH]c2[nH]1
not listed: [2] | [4] | [5]
inactive: all other assays above

CCCCc1ccc(Cl)cc1
not listed: [2] | [3] | [7]
inactive: all other assays above

CCCCCCC(=O)c1ccccc1
inactive: [1] | [9] | [4] | [5] | [8]

CN(C)CCc1c[nH]c2ccc(C[C@H]3COC(=O)N3)cc12
not listed: [6] | [7] | [9]
inactive: all other assays above

CC(=O)/C=C/C=C1/C2CCC(C2)C1(C)C (stereo unspecified)
not listed: [2] | [9]
inactive: all other assays above

CCCCN(CCCC)CCCCCCN(CCCC)CCCC
inactive: [1] | [9] | [3] | [6]

CCNC(=O)C(C)OC(=O)Nc1ccccc1 (stereo unspecified)
not listed: [5] | [9]
inactive: all other assays above

CCCCCCCCCCCCCCBr
not listed: [2] | [9]
inactive: all other assays above

CC(=O)SCC(CC(=O)c1ccc(C)cc1)C(=O)O (stereo unspecified)
not listed: [2] | [3]
inactive: all other assays above

c1coc(Cn2cccc2)c1
inactive: [1] | [3] | [4] | [5] | [8]

O=C1CC2(CCCC2)CC(=O)N1CCNCC1COc2ccccc2O1 (stereo unspecified)
not listed: [9]
inactive: all other assays above

CCCCCCCCS(=O)(=O)O
not listed: [2] | [6] | [9]
inactive: all other assays above

CCCC(C)C(O)CC (stereo unspecified)
not listed: [2] | [7] | [9]
inactive: all other assays above

NS(=O)(=O)c1cc2c(cc1C(F)(F)F)NCNS2(=O)=O
inactive: [1] | [9] | [6] | [7] | [8]

O=C(O)Cc1ccccc1Oc1ccc(Cl)cc1Cl
inactive: [1] | [2] | [4] | [5] | [8]

O=C1CCCc2c(O)cccc21
not listed: [9]
inactive: all other assays above

CCC(C)SSC(C)CC (stereo unspecified)
inactive: [1] | [3] | [6] | [7] | [8]

CC(CC(=O)Cl)CC(C)(C)C (stereo unspecified)
inactive: [1] | [3] | [5] | [6] | [8]

CCc1ccc(CC)cc1
inactive: [1] | [5] | [6] | [7] | [8]

C=CCn1cc[n+](C)c1
not listed: [2] | [4] | [9]
inactive: all other assays above

CCCC(=O)OC
not listed: [2] | [4] | [9]
inactive: all other assays above

COCCCOc1cc(C[C@@H](C[C@H](N)[C@@H](O)C[C@H](C(=O)NCC(C)(C)C(N)=O)C(C)C)C(C)C)ccc1OC
inactive: [1] | [3] | [5]

COc1cc(C(=O)NC2CCCNC2)cc(OC)c1OC (stereo unspecified)
not listed: [1] | [5] | [9]
inactive: all other assays above

C/C(Cl)=C/CCl
not listed: [1] | [6] | [7]
inactive: all other assays above

O=Cc1ccc(C(=O)O)cc1
inactive: [1] | [3] | [5] | [8]

Cc1cccc(N)n1
inactive: [2] | [3] | [6] | [8]

CCCCCCCCOCCC#N
inactive: [1] | [5] | [6] | [7] | [8]

C=CC(=O)OCCOCCOCC
inactive: [1] | [3] | [5] | [8]

C/C=C/C(=O)CCCC
inactive: [9] | [2] | [4] | [5] | [7]

CC[N+](C)(CC)CC
inactive: [1] | [3] | [4] | [5] | [8]

COc1ccc(Cl)cc1C
inactive: [1] | [3] | [5] | [6] | [8]

CNCCc1ccccn1
inactive: [1] | [3] | [5] | [8]

N=C(N)S(=O)O
inactive: [1] | [3] | [6] | [7] | [8]

CCOc1ccccc1OCCN[C@H](C)Cc1ccc(OC)c(S(N)(=O)=O)c1
inactive: [3] | [5] | [6] | [7] | [8]

CC(C)OCCO
inactive: [3] | [5] | [6] | [7] | [8]

CCCCOCCCC
not listed: [2] | [4] | [9]
inactive: all other assays above

CCN1CCN(C(=O)N[C@@H](C(=O)N[C@@H]2C(=O)N3C(C(=O)O)=C(CSc4nnnn4C)CS[C@H]23)c2ccc(O)cc2)C(=O)C1=O
inactive: [9] | [5]

NC[C@H]1O[C@H](O[C@H]2[C@H](O)[C@@H](O[C@H]3O[C@H](CO)[C@@H](O)[C@H](N)[C@H]3O)[C@H](N)C[C@@H]2N)[C@H](N)[C@@H](O)[C@@H]1O
not listed: [2] | [4] | [9]
inactive: all other assays above

CCCCN1C(=O)c2ccccc2C1=O
inactive: [2] | [3] | [5] | [6] | [8]

CCCCC(CC)COC(=O)CC#N (stereo unspecified)
not listed: [2] | [3] | [9]
inactive: all other assays above

CCC(=O)OCCOc1ccccc1
not listed: [2] | [4] | [9]
inactive: all other assays above

CCCC(=O)C(CC)Sc1ccoc1C (stereo unspecified)
inactive: [1] | [3] | [5] | [6] | [8]

CC12CCCC=C1C(=O)OC2=O (stereo unspecified)
not listed: [1] | [2] | [4]
inactive: all other assays above

CO/N=C(\C(=O)O)c1csc(NC(=O)CCl)n1
inactive: [3] | [5] | [6] | [7] | [8]

CC(=O)Nc1ccc(OCCOCCOc2ccc(NC(C)=O)cc2)cc1
inactive: [1] | [3] | [8]

CC(C)(O)c1ccc(C(C)(C)O)cc1
inactive: [1] | [3] | [5] | [6] | [8]

CC(=O)OCC(=O)[C@@]1(O)CC[C@H]2[C@@H]3CCC4=CC(=O)C=C[C@]4(C)[C@H]3[C@@H](O)C[C@@]21C
not listed: [2] | [4] | [9]
inactive: all other assays above

O=C1c2ccccc2C(=O)N1CO
inactive: [9] | [8]

CC(=O)O[C@@H]1CC2C3CCc4cc(OC(=O)c5ccccc5)ccc4C3CCC2(C)[C@H]1OC(C)=O (stereo partly specified)
not listed: [2] | [3] | [9]
inactive: all other assays above

C=CCCCCCCCCOC(C)=O
inactive: [3] | [4] | [5] | [8]

Clc1cc(Cl)c(Cl)c(Cl)c1Cl
not listed: [2] | [4] | [9]
inactive: all other assays above

COc1cnc(NS(=O)(=O)c2ccc(N)cc2)nc1
inactive: [1] | [5] | [8]

N#CC1(N)CCCCC1
not listed: [2] | [4] | [9]
inactive: all other assays above

CCCc1ccc(O)c(OC)c1
inactive: [1] | [5] | [6] | [8]
